Screening results from PubChem.
GIRK2 act – Activates human GIRK2-containing potassium channels. 34,000 tested, under 10 active. HEK293 GIRK2/NPY4 cells, thallium flux fluorescence. AID 1259324. activation (% efficacy), % for hits at 37.5 µM;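 active = primary screen hit, no activity in plain HEK293 cells, and in GIRK2-only cells above 5% efficacy rising with concentration; inactive = the rest, including fluorescent compounds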;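 also: efficacy is normalized control-subtracted fluorescence 15 s after thallium addition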
AMPAR-TARP mod – GluA2-stargazin AMPA receptor complex modulation. calls only at 30 µM. 40,000 tested, 3.5% active. HEK293 GluA2+stargazin, membrane potential dye (FDSS), glutamate EC50; hits were called plate by plate, in both directions. AID 1259245. O88602+P19491;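 active = any of four per-well response measures lying three or more SD from its plate-wide compound average, in either direction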
Target sequence (O88602 whole entry, looked up): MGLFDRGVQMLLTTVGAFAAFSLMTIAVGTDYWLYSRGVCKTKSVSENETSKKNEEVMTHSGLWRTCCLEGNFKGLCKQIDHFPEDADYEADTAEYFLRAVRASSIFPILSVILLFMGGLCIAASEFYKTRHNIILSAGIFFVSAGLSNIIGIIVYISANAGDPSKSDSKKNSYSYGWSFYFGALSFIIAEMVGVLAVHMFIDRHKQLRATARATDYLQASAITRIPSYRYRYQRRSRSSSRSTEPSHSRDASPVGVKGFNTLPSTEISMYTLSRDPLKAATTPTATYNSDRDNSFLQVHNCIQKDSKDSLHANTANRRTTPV
Target sequence (P19491 whole entry, looked up): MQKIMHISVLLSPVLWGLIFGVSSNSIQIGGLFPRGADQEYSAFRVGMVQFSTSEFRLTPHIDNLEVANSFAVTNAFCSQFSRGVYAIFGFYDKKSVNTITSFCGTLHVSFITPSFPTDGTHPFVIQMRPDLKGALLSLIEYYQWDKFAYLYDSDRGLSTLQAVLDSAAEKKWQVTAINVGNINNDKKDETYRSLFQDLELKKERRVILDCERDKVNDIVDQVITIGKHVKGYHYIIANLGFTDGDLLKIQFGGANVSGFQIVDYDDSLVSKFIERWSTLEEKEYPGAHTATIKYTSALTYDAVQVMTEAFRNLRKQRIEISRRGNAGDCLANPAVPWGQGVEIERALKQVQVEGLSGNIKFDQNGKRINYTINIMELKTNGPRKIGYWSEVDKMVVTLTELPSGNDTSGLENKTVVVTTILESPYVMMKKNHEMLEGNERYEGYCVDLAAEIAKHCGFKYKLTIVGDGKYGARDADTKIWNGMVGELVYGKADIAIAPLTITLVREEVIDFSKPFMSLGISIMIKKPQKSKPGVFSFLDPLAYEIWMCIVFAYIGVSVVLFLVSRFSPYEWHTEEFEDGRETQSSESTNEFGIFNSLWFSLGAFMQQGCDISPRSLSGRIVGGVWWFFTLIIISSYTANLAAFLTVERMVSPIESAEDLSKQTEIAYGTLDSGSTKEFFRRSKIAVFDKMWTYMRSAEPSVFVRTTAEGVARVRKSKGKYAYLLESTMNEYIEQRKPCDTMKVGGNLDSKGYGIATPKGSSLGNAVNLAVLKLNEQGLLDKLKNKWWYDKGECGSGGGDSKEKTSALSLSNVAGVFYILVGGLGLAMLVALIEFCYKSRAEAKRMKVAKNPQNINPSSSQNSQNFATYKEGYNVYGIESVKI
The depositor's hits bear a star; i = inactive; . = no result shown; + = active, no number. Only a selection was taken, and hits are over-represented in it overall.

SMILES	GIRK2 act	AMPAR-TARP mod
NC(=S)c1cc2ccc(O)cc2oc1=O	.	i
CCN(CC)c1ccc(N2CCN(S(=O)(=O)c3ccc([N+](=O)[O-])cc3)CC2)nn1	i	i
Cc1ccc(C)c(S(=O)(=O)N2CCCN(CCn3cccn3)CC2)c1	i	i
COc1ccc(Nc2nc(N3CCNCC3)nc3ccccc23)c(OC)c1	.	+
COC(=O)c1scc(-c2ccccc2)c1S(=O)(=O)N1CCN(c2ncccn2)CC1	.	i
CC(C(=O)Nc1ccc(Cl)c(Cl)c1)N1C(=O)C2CC=C(Cl)CC2C1=O (stereo not given)	.	+
Cc1ccc(-c2ccc(SCC(N)=O)nn2)cc1C	i	i
CC1CCN(c2oc(-c3ccc(S(=O)(=O)N4CCC(C)CC4)cc3)nc2C#N)CC1	i	i
Cc1cccc(N2C(=O)CC(c3cn(C)c4ccccc34)C2=O)c1 (stereo not given)	.	i
CN(C)c1ccc(-c2noc(-c3cc4ccc(O)cc4oc3=O)n2)cc1	i	+
CCSc1ccccc1C(=O)N1CCN(c2ncnc3c2nnn3-c2ccc(OC)cc2)CC1	.	+
NCC(O)COCC1COc2ccccc2O1 (stereo not given)	i	i
Cc1cc(C)c2c(n1)nn1c(NC(C)c3ccccc3)cc(C)nc21 (stereo not given)	i	i
Cc1ccc(-n2nc3c(c2NC(=O)C(=O)NCc2ccc4c(c2)OCO4)CSC3)c(C)c1	i	i
O=C(CC1CCCC1)Nc1cc(-c2ccco2)nn1-c1nc2c(c(=O)[nH]1)CCC2	i	i
Cc1ccc(-n2ncc3c(=O)n(CC(=O)N4CCc5ccccc54)cnc32)c(C)c1	.	+
Cc1ccc(S(=O)(=O)Nc2ccc3c(c2)N(S(=O)(=O)c2ccccc2)CCC3)c(C)c1	.	i
Cc1ccc(NC(=O)c2nc(-c3cnccn3)no2)cc1F	i	i
O=C(NC(=S)Nc1ccc(S(=O)(=O)N2CCOCC2)cc1)c1ccco1	.	i
Cc1oc2cc(OCC(=O)OCc3ccccc3)ccc2c(=O)c1-c1ccccc1	.	+
CC(C)N(CC#CCNS(=O)(=O)c1ccc2ccccc2c1)C(C)C	.	+
COC(=O)c1scc(-c2ccccc2)c1S(=O)(=O)N1CCCC1	.	i
NS(=O)(=O)c1ccc(NC(=O)CCCCCN2C(=O)c3cccc4cccc(c34)C2=O)cc1	.	i
CN(C)CCN(C(=O)CCCS(=O)(=O)c1ccc(F)cc1)c1nc2ccccc2s1	.	i
COc1ccc(S(=O)(=O)CC(=O)Nc2cccc(Br)c2)cc1	i	+
SMILES	GIRK2 act	AMPAR-TARP mod
COc1ccc(OCC(=O)Nc2ccc(OC)c(N3CCCC3=O)c2)cc1	.	i
Cc1ccc(S(=O)(=O)c2c(C)nn(C(C)(C)C)c2OC(=O)c2cccc(C)c2)cc1	.	i
COc1cc([N+](=O)[O-])cc2cc(C(=O)NC(C)c3ccccc3)c(=O)oc12 (stereo not given)	i	i
COc1cccc(C(=O)CSc2cc(N3CCOCC3)ncn2)c1	i	i
O=C(C1CC1)N1CCN(c2ccc(-c3ccc(Cl)cc3)nn2)CC1	i	i
COc1ccccc1N1CC(C)Cn2c1nc1c2c(=O)n(Cc2cccc(C)c2)c(=O)n1C (stereo not given)	.	i
Cc1cc(C)c(S(=O)(=O)n2nc(C)c(C)c2C)c(C)c1	.	+
Cc1cc(C)nc(SCc2c(C(=O)N3CCc4ccccc4C3)nnn2-c2ccccc2)n1	i	i
CSc1ncccc1C(=O)N1CCC(CNC(=O)c2cc(Cl)cc(Cl)c2)CC1	i	i
Cc1ccc(-n2ncc3c(=O)n(NC(=O)c4ccc(OC(C)C)cc4)cnc32)cc1	i	i
Cc1nc(-n2cccc2)sc1C(=O)NCc1ccc(C(C)C)cc1	i	i
O=C(Cn1nc(-c2ccc3c(c2)OCO3)ccc1=O)Nc1ccc2c(c1)OCO2	i	i
Cn1c(=O)c(C(=O)Nc2ccc(S(N)(=O)=O)cc2)cc2cccnc21	i	+
CN(Cc1ccccc1)S(=O)(=O)c1ccc(-c2nc(C#N)c(NCCN3CCOCC3)o2)cc1	i	i
OC(COc1ccccc1-c1ccccc1)CN1CCCCCC1 (stereo not given)	.	i
CCCCN(C(=O)c1cc2c(=O)n(C)c(=O)n(C)c2s1)c1ccccc1	i	+
CCOc1ccc(N2C(=O)/C(=C/c3ccc4c(c3)OCO4)SC2=S)cc1	.	i
O=C(CCCS(=O)(=O)c1ccccc1)Nc1nc2ccc([N+](=O)[O-])cc2s1	i	+
CCOc1ccc(-n2nnnc2SC(C)C(=O)Nc2ccccc2C)cc1 (stereo not given)	.	i
O=C(Oc1ccc2c(-c3cc4cc(Cl)ccc4oc3=O)cc(=O)oc2c1)C1CC1	.	i
O=C(CCCCn1c(=O)[nH]c2ccccc2c1=O)NC1CCCCCC1	i	i
COc1ccc(N2CCCS2(=O)=O)cc1NC(=O)Nc1ccc(Cl)c(Cl)c1	i	i
CCc1nnc(-c2cccc(OCC(=O)Nc3cccc(NC(C)=O)c3)c2)o1	i	.
Cc1cccc(C)c1NC(=O)C(=O)NCC1CCN(C(C)C)CC1	i	.
NC(=O)CSc1nc(-c2ccccc2)c(NC(=O)CCc2ccccc2)s1	i	+
SMILES	GIRK2 act	AMPAR-TARP mod
O=S(=O)(c1cccs1)N1CCC(Cn2c(C(F)(F)F)nc3ccccc32)CC1	i	+
CCN(C(=O)C1CCN(c2ccc(-c3ccccc3OC)nn2)CC1)C1CCCCC1	i	+
Cc1ccc([N+](=O)[O-])cc1S(=O)(=O)NC1CC(C)(C)NC(C)(C)C1	.	+
Cc1cccc(-c2ccc(/C=C3\C(=O)SC(=S)N3CCCC(=O)O)o2)c1	i	+
CN1CCc2c(sc(NC(=O)C(C)(C)C)c2-c2nc3ccccc3s2)C1	.	i
COC(=O)c1ccccc1NC(=O)CSc1nccnc1N1CCSCC1	i	+
COc1ccc(S(=O)(=O)N2CCCCC2CC(=O)NCCc2ccc(Cl)cc2)cc1 (stereo not given)	.	i
O=C(c1cc2ccccc2o1)N(C(=O)N1CCCCC1)c1ccc(Cl)cc1	.	i
COc1ccccc1N1CCN(S(=O)(=O)c2ccc(F)c(C(=O)Nc3ccc(Cl)cc3)c2)CC1	.	+
NS(=O)(=O)c1ccc(CNC(=O)CCc2csc(NC(=O)c3ccccc3)n2)cc1	i	i
CCCNC(=O)CCCCn1c(=O)c2ccccc2n(CC(=O)Nc2cccc(SC)c2)c1=O	i	i
CCOC(=O)Cn1c(=O)c2c(nc3n2CCN3c2cc(C)ccc2OC)n(C)c1=O	.	i
CSc1ccccc1NC(=O)c1ccc(=O)n(Cc2cc(C)ccc2C)c1	i	+
CC(C)NC(=O)c1ccc(Cn2c(SCC#N)nc3ccccc3c2=O)cc1	i	i
CCN1CC(c2nc3ccccc3n2Cc2c(Cl)cccc2Cl)CC1=O (stereo not given)	.	+
N#Cc1nc(-c2ccc(S(=O)(=O)N3CCCCCC3)cc2)oc1NCCCn1ccnc1	i	+
COc1ccc(-c2noc(CSc3nc4ccccc4c(=O)n3Cc3ccco3)n2)cc1OC	.	+
Cc1nnc(C2CCN(C(=O)c3cnc4ccccc4n3)CC2)s1	i	i
COc1ccc(OC)c(-c2ccc(SCC(=O)NC3CCCC3)nn2)c1	i	i
COCc1nc2ccccc2n1CC(O)COc1ccc(Cl)c(C)c1 (stereo not given)	i	i
